Assay outcomes: PubChem, several laboratories
MEKK3 PB1 HTS: MEKK3-MEK5 PB1 interaction, increase or decrease | binding response (% of control), % at 10 µM | bead-based flow cytometry, Alexa488-MEK5 binding to MEKK3; actives lie on both sides; 0 = blocked by unlabeled MEK5, 100 = vehicle | Q99759 | 1.4% of 290,000 active;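 active = binding response more than 3 SD above or below the average of its plate-row segment, actives on both sides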;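 also: Alexa488 bead fluorescence after subtracting the streptavidin-only scavenger bead signal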
Mot1-301 SUMO: SUMOylation pathway inhibition by Mot1-301 growth rescue; S. cerevisiae Mot1-301 growth rescue, ATP luminescence, 38.5C; percent above DMSO median, 100 means doubled; AID 2716; growth rescue, % at 18.8 µM; 1% of 320,000 active;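 active = every valid replicate shows activation above 250% relative to neutral control wells; inactive = the rest, any valid replicate at or below 250%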;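 also: OY570 slx delta 5 strain wells were the positive control but not used for scaling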
CHT allo act: allosteric activators of human choline transporter CHT. Q9GZV3. B-score at 10 µM. AID 488977. CHT-expressing cells, membrane potential dye, choline EC20; hits give high values; LV-AA mutant CHT in HEK293 cells. 0.49% of 310,000 active;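 active = initial fluorescence not abnormally high and integrated response B-score, plate-corrected, over 3 SD above library mean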
CHT inh: inhibitors of human choline transporter CHT. AID 488975. Q9GZV3. CHT-expressing cells, membrane potential dye, choline response; hits give low values. B-score at 10 µM. 0.86% of 310,000 active;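 active = B-score over 3 SD under the library average, and starting fluorescence ratio not unusually high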;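 also: choline stimulus applied at its EC90 after an EC20 pre-addition; B-score computed on integrated fluorescence ratio after choline addition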
MEKK2wt PB1 HTS: raises or lowers MEK5 binding to wildtype human MEKK2 PB1 domain | binding response (% of control), % at 10 µM | AID 1531 | bead flow cytometry, Alexa488-MEK5 binding to MEKK2 WT; actives lie on both sides | 1.1% of 290,000 active; in the data active = binding response below about 67% or above about 130%
MEKK2mut PB1 HTS: signal of MEK5 binding to mutant human MEKK2 PB1 domain. bead flow cytometry, Alexa488-MEK5 binding to MEKK2 mutant. percent response, % at 10 µM. 0.35% of 290,000 active. AID 1530; in the data active = percent response above about 24%, passing the limit was not always enough
CHT inh conf: human CHT inhibition, confirmatory screen; CHT-expressing cells, choline membrane potential dye; LV-to-AA substituted CHT, HEK293 cells; 70% of 2,400 active; CHT activity remaining % of control (hits give low values), % at 10 µM; shares compounds with CHT inh;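 active = choline transporter activity left, mean of duplicates at 10 µM, below buffer-only control mean minus 3 SD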;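 also: depolarization triggered by choline at its EC90 following an EC20 pre-addition; 0% = hemicholinium-3 full block and 100% = buffer-only control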
HEK293 CHT ctr: activity in parental HEK293 cells lacking CHT; shares compounds with CHT inh; membrane potential dye, choline response; active = decrease or increase beyond buffer ±3SD; membrane potential ratio readout (active if shifted either direction beyond buffer ±3SD; no single direction) at 10 µM; 4% of 2,400 active;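 also: parental cells lack the transporter so any hit is non-specific; ratio is peak minus trough fluorescence over baseline after EC90 choline challenge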
Numbers without * were called inactive; i = inactive; nt = no result given. This is a sample that favours compounds with a hit; in the whole collection about 4.1% have one here.

SMILES	MEKK3 PB1 HTS	Mot1-301 SUMO	CHT allo act	CHT inh	MEKK2wt PB1 HTS	MEKK2mut PB1 HTS	CHT inh conf	HEK293 CHT ctr
CC[n+]1c(/C=C/c2ccc(OC)c(OC)c2)ccc2ccccc21	104.0	41.4	i	i	106.0	0.0	nt	nt
CN(C)CCCNC(=S)NCC(c1ccc(Cl)cc1Cl)c1c[nH]c2ccccc12 (configuration not stated)	110.0	7.9	i	-5.76*	223.0*	73.0*	i	i
COC(=O)c1sc(NC(=O)c2ccc([N+](=O)[O-])o2)c(C#N)c1C	93.0	-8.4	i	-7.96*	94.0	1.0	62.2%*	2.52*
NS(=O)(=O)c1ccc(NC(=O)COc2ccc(C(=O)c3ccc(F)cc3)cc2)cc1	116.0	106.8	i	i	114.0	6.0	nt	nt
Cc1cccc(NC(=O)C2Cc3ccccc3O/C2=N\O)c1 (configuration not stated)	105.0	8.3	i	i	104.0	2.0	nt	nt
COc1ccccc1C(=O)NNC(=S)NC(=O)c1sc2ccccc2c1Cl	96.0	1.9	i	-6.63*	102.0	-1.0	57.3%*	i
CCCCNC(=O)c1c(N)n(/N=C/c2ccccn2)c2nc3ccccc3nc12	nt	5.6	i	i	nt	nt	nt	nt
O=C(c1ccccc1[N+](=O)[O-])N1CCC(Cc2ccccc2)CC1	107.0	57.9	i	i	105.0	6.0	nt	nt
CC(C)(Cc1ccccc1)/[N+]([O-])=C\c1ccc(C(F)(F)F)cc1	nt	28.2	i	i	nt	nt	nt	nt
Cc1nnc(Sc2nc3ccccc3o2)c2ccccc12	103.0	-23.3	i	-5.95*	107.0	3.0	27.1%*	i
CCOC(=O)CN1C(=O)S/C(=C/c2ccc(O)c([N+](=O)[O-])c2)C1=O	105.0	-12.8	i	-5.46*	100.0	-2.0	i	i
O=C(N/N=C/c1cccs1)c1cccc(S(=O)(=O)Nc2ccc(Cl)cc2)c1	105.0	-20.1	i	-5.52*	105.0	10.0	i	i
CCN1CCN(c2cc(C)c3cc(NC(=S)N4CCCCC4)ccc3n2)CC1	102.0	264.3	i	-6.67*	117.0	5.0	47.4%*	i
COc1cc(CCCN2C(=O)C(=O)NC[C@H]2Cc2cccc3ccccc23)cc(OC)c1OC	99.0	-3.0	i	-5.07*	101.0	2.0	45.0%*	i
COCCN1C(=O)c2cc(C(=O)Nc3ccc(OC)c(OC)c3)ccc2C1Nc1ccc(OC)c(OC)c1 (configuration not stated)	100.0	-3.5	i	i	98.0	-2.0	nt	nt
O=C(CCCn1c(=S)[nH]c2cc3c(cc2c1=O)OCO3)N1CCN(c2ccc(Cl)cc2)CC1	98.0	-6.9	i	i	95.0	-4.0	nt	nt
O=C(Cn1ncc2c3ccccc3n(Cc3ccccc3F)c2c1=O)NCCN1CCOCC1	102.0	-12.1	i	-9.94*	105.0	1.0	28.4%*	i
CC(=O)NNC(=O)c1[nH]c2ccc(Cl)cc2c1-c1ccccc1	99.0	11.3	i	i	102.0	-5.0	nt	nt
O=C(COC(=O)c1cc(S(=O)(=O)N2CCOCC2)c(Cl)cc1Cl)c1ccc[nH]1	nt	0.9	nt	nt	nt	nt	nt	nt
CCc1c(C2(O)CCCCC2)[nH]c2cc(C(F)(F)F)ccc12	100.0	325.0*	i	-5.71*	98.0	-1.0	52.7%*	i
Cn1c(=O)[nH]c(NC2CCCCC2)c(N=O)c1=O	97.0	279.0	i	i	100.0	2.0	nt	nt
Cc1ccc2[nH]c3c(c2c1)CN(C(=O)CN1CCSCC1)CC3	80.0	-13.6	nt	nt	98.0	-3.0	nt	nt
